Test results from publication PMC5540273 (PLoS ONE, 2017).

Columns and labels:
Details in all cases: concentration: 1 μM, replicates: in singlicate; n = 1
INSRR = tested on: INSRR
INSR = tested on: INSR
IRAK1 = tested on: IRAK1
IRAK3 = tested on: IRAK3
IRAK4 = tested on: IRAK4
ITK = tested on: ITK
[1] = tested on: JAK1(JH1domain-catalytic)
[2] = tested on: JAK1(JH2domain-pseudokinase)
[3] = tested on: JAK2(JH1domain-catalytic)
[4] = tested on: JAK3(JH1domain-catalytic)
JNK1 = tested on: T1, JNK1
T1 construct: gene MAPK8

JNK2 = tested on: T2, JNK2
T2 construct: gene MAPK9

JNK3 = tested on: T3, JNK3
T3 construct: gene MAPK10

KIT-autoinhibited = tested on: KIT-autoinhibited
KIT = tested on: KIT
LATS1 = tested on: LATS1
LATS2 = tested on: LATS2
LCK = tested on: LCK
LIMK1 = tested on: LIMK1
LIMK2 = tested on: LIMK2
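Note: KINOMEscan kinase panel screen.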

Row | Compound | %Inh (INSRR) [%] | %Inh (INSR) [%] | %Inh (IRAK1) [%] | %Inh (IRAK3) [%] | %Inh (IRAK4) [%] | %Inh (ITK) [%] | %Inh [1] [%] | %Inh [2] [%] | %Inh [3] [%] | %Inh [4] [%] | %Inh (JNK1) [%] | %Inh (JNK2) [%] | %Inh (JNK3) [%] | %Inh (KIT-autoinhibited) [%] | %Inh (KIT) [%] | %Inh (LATS1) [%] | %Inh (LATS2) [%] | %Inh (LCK) [%] | %Inh (LIMK1) [%] | %Inh (LIMK2) [%]
1 | CSc1ccc(NC2=C(c3ccccc3Cl)C(=O)NC2=O)cc1 [SB-342411] | 0 | 0 | 0 | 0 | 19 | 4 | 0 | 0 | 0 | 48 | 1 | 1 | 0 | 0 | 25 | 5 | 23 | 18 | 0 | 7
2 | Cc1cccc(-c2nc(Nc3ccc4[nH]nnc4c3)c3ccccc3n2)n1 [GW867587] | 0 | 0 | 0 | 0 | 0 | 0 | 0 | 52 | 22 | 0 | 0 | 0 | 0 | 0 | 0 | 0 | 0 | 7 | 0 | 0
3 | Cl.c1ccc(Cn2ccc3cc(Nc4ncnc5ccccc45)ccc32)cc1 [GW275568] | 0 | 12 | 0 | 0 | 0 | 12 | 18 | 10 | 100 | 0 | 0 | 23 | 16 | 0 | 41 | 0 | 22 | 41 | 8 | 15
4 | Fc1cccc(COc2ccc(Nc3ncnc4sc(-c5ccc[nH]5)cc34)cc2Cl)c1 [GW707818] | 0 | 13 | 20 | 0 | 0 | 0 | 18 | 4 | 100 | 0 | 1 | 15 | 0 | 0 | 16 | 9 | 0 | 8 | 9 | 17
5 | Fc1ccc(-c2ncn(CCCNCc3ccccc3)c2-c2ccncc2)cc1 | 5 | 0 | 24 | 9 | 19 | 21 | 0 | 24 | 36 | 8 | 34 | 48 | 57 | 4 | 19 | 30 | 34 | 40 | 10 | 7
6 | CCC(CC)(CC)n1cnc2c(N)ncnc21 [SKF-97620] | 4 | 0 | 33 | 0 | 0 | 9 | 10 | 0 | 22 | 22 | 29 | 24 | 4 | 0 | 0 | 24 | 0 | 14 | 10 | 0
7 | Fc1ccc(Nc2nccc(-c3c(-c4ccc(Cl)cc4)nn4ncccc34)n2)cc1F [GW829058] | 20 | 19 | 24 | 7 | 0 | 18 | 0 | 12 | 39 | 37 | 40 | 63 | 56 | 12 | 38 | 11 | 19 | 11 | 0 | 7
8 | Nc1nc(-c2ccc3c(N)n[nH]c3c2)cc(N2CCC[C@@H](C(=O)Nc3ccccc3)C2)n1.O=C(O)C(F)(F)F.O=C(O)C(F)(F)F [GSK2288359] | 0 | 9 | 0 | 0 | 0 | 0 | 14 | 23 | 100 | 0 | 0 | 0 | 0 | 4 | 25 | 0 | 16 | 0 | 10 | 7
9 | CN1CCC(n2cnc(-c3ccc(F)cc3)c2-c2ccnc(NC3CCNCC3)n2)CC1 [SB-229482] | 0 | 0 | 20 | 0 | 4 | 0 | 0 | 0 | 18 | 0 | 71 | 96 | 92.4 | 0 | 25 | 0 | 8 | 0 | 0 | 30
10 | Cn1ccc2ncnc(Nc3ccc(Oc4cccc(Cl)c4)c(Cl)c3)c21 | 0 | 16 | 27 | 6 | 27 | 23 | 16 | 0 | 15 | 4 | 8 | 0 | 0 | 0 | 24 | 44 | 0 | 0 | 0 | 6
11 | Fc1cccc(COc2ccc(Nc3ncnc4cc[nH]c34)cc2Cl)c1 | 0 | 0 | 6 | 0 | 4 | 13 | 0 | 36 | 19 | 0 | 33 | 17 | 46 | 6 | 24 | 26 | 25 | 25 | 22 | 17
12 | O=C(c1ccc(-c2cc(-c3c[nH]nc3-c3ccccn3)ccn2)cc1)N1CCCC1 [GW792479] | 0 | 6 | 0 | 0 | 0 | 0 | 0 | 15 | 0 | 39 | 27 | 0 | 0 | 0 | 11 | 0 | 0 | 3 | 0 | 0
13 | Clc1ccc(-c2cc(-c3c[nH]nc3-c3ccccn3)ccn2)cc1 [GW681251] | 0 | 0 | 43 | 0 | 8 | 16 | 0 | 0 | 2 | 0 | 35 | 30 | 33 | 0 | 54 | 0 | 0 | 13 | 0 | 0
14 | CC(C)N1CCC(n2cnc(-c3ccc(F)cc3)c2-c2ccnc(N)n2)CC1 [SB-223132] | 0 | 0 | 0 | 23 | 0 | 0 | 0 | 56 | 0 | 24 | 23 | 12 | 0 | 0 | 0 | 0 | 0 | 14 | 0 | 9
15 | CCc1nc(-c2cccc(N(C)S(=O)(=O)c3ccccc3)c2)c(-c2ccnc(Nc3ccc(N4CCN(C(C)=O)CC4)nc3)n2)s1 [GSK1645895] | 0 | 20 | 11 | 0 | 13 | 0 | 15 | 21 | 0 | 0 | 23 | 30 | 22 | 8 | 19 | 0 | 20 | 44 | 31 | 0
16 | Cl.Fc1ccccc1COc1ccc(Nc2ncnc3ccc(-c4nnc(C(F)(F)F)o4)cc23)cc1Cl [GW424170] | 0 | 0 | 0 | 0 | 0 | 4 | 7 | 0 | 6 | 0 | 0 | 4 | 0 | 0 | 13 | 0 | 0 | 12 | 0 | 16
